# An excerpt weighted towards active compounds, which were near 2.5% of everything screened.
# MEKK2mut PB1 HTS = MEK5 binding signal on mutant MEKK2 PB1, primary screen, biochemical, multiplex bead flow cytometry, Alexa488-MEK5; Alexa488-MEK5 binding to MEKK2 mutant; percent response, % at 10 µM; 0.35% of 290,000 active; in the data active = percent response above about 24%, passing the limit was not always enough
# MEKK2 WT-MEK5 = modulators of MEK5 binding to wildtype MEKK2, primary screen, biochemical, multiplex bead flow cytometry, Alexa488-MEK5; binding response (% of control), % at 10 µM; Alexa488-MEK5 binding to MEKK2 WT; actives lie on both sides; 1.1% of 290,000 active; AID 1531, 2009; Mitogen-activated protein kinase kinase kinase 2 (Homo sapiens), Q9Y2U5; in the data active = binding response below about 67% or above about 130%
# GRK2 aptamer HTS = compounds blocking aptamer binding on GRK2 – biochemical, human GRK2, bead flow cytometry, HTS, primary screen; Beta-adrenergic receptor kinase 1 (Homo sapiens), P25098; FAM-aptamer displacement from GRK2; inhibition of aptamer binding, % at 10 µM; 0.59% of 330,000 active; AID 488847, 2010;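 active = inhibition of aptamer binding above 40%, roughly 3 SD of noise, on plates passing a quality check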;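 note: median bead fluorescence of bound FAM aptamer so fluorescent compounds give negative values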
# MEKK3 PB1 HTS = modulators of MEKK3-MEK5 PB1 binding, primary screen, biochemical, wildtype MEKK3, multiplex bead flow cytometry, Alexa488-MEK5; bead-based flow cytometry, Alexa488-MEK5 binding to MEKK3; actives lie on both sides; 0 = blocked by unlabeled MEK5, 100 = vehicle; Mitogen-activated protein kinase kinase kinase 3 (Homo sapiens), Q99759; 1.4% of 290,000 active; AID 1529, 2009; binding response (% of control), % at 10 µM;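 active = binding response more than 3 SD above or below the average of its plate-row segment, actives on both sides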;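 note: Alexa488 bead fluorescence after subtracting the streptavidin-only scavenger bead signal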
# Target sequence (Q99759 whole entry, looked up): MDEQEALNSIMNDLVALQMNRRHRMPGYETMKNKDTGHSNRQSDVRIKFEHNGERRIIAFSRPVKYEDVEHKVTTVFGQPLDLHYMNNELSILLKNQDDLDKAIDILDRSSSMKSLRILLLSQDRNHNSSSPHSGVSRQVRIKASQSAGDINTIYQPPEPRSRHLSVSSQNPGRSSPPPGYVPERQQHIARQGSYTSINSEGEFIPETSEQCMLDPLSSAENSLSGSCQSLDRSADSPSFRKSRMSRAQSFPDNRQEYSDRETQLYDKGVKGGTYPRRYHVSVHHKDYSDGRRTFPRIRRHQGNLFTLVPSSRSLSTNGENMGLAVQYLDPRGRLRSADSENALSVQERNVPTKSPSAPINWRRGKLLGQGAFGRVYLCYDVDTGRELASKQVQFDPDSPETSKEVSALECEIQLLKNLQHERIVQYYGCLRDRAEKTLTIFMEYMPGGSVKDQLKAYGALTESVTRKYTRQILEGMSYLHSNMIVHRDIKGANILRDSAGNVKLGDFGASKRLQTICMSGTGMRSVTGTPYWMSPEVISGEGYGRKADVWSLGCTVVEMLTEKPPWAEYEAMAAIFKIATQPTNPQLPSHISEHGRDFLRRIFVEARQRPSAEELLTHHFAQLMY
# GRK2 CP1 = GRK2 aptamer-displacing inhibitors, retest, confirmation, biochemical, cherry pick 1, bead flow cytometry; shares compounds with GRK2 aptamer HTS; bead-bound GRK2, FAM-aptamer displacement; aptamer displacement, % at 10 µM; 4% of 2,000 active; AID 504451, 2011;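 active = aptamer displacement above 40%, near three times the noise of non-fluorescent compounds, on plates passing quality checks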;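 note: negative values mostly reflect intrinsic compound fluorescence rather than true enhancement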
# Aptamer quench = counter-screen for GRK2 aptamer inhibitors: fluorescent aptamer quenchers | shares compounds with GRK2 aptamer HTS | Fluorescent RNA aptamer beads, quenching, flow cytometry; hits give high values | fluorescence change (kMESF span), kMESF (test concentration not listed) | 110 tested, under 10 active | AID 504521;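 active = compounds whose bead fluorescence drops by more than 37 kMESF across the dose range, marking them as dye quenchers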
# Aptamer quench SP = counter-screen for GRK2 aptamer inhibitors: fluorescent aptamer quenchers; shares compounds with GRK2 aptamer HTS; Carboxyfluorescein RNA aptamer on beads, flow cytometry quenching; hits give low values; fluorescence response (% of DMSO), % at 10 µM; 2,000 tested, under 10 active;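 active = compounds that quench the bead-bound fluorescent RNA probe, cutting fluorescence to under half of the solvent control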;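 note: counterscreen run without GRK2 so only probe quenching by compound is measured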
# GRK2 confirm 2 = GRK2 aptamer-displacing inhibitors, hit retest, confirmation, biochemical, cherry pick 2, bead flow cytometry; 360 tested, under 10 active; bead-bound GRK2, FAM-aptamer displacement; inhibition of aptamer binding, % at 10 µM; AID 504782, 2011; shares compounds with GRK2 aptamer HTS;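 active = inhibition of aptamer binding above 40%, about triple the noise seen with nonglowing compounds, on plates passing quality control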;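 note: negative values mostly come from compounds that fluoresce themselves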
# FAM quench SP = aptamer fluorescence quenching in GRK2 counter-screen; fluorescence response vs DMSO, % at 10 µM; AID 588494; 360 tested, under 10 active; carboxyfluorescein RNA aptamer beads, flow cytometry quenching; hits give low values; shares compounds with GRK2 aptamer HTS;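 active = response vs DMSO under 50%, meaning signal dropped by over half, treated as fluorescence quencher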;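 note: labelled aptamer on streptavidin beads without GRK2 as a quench counter-screen; 100% = bead fluorescence of DMSO wells and lower means quenching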
# FAM quench PS1 = quenchers of FAM-labeled RNA aptamer fluorescence, dose response, artefact control for GRK2 aptamer binding project, biochemical, powder set 1, flow cytometry; shares compounds with GRK2 aptamer HTS; Bead-bound FAM RNA aptamer fluorescence quenching; hits give low values; fluorescence ratio to DMSO, % at 11.1 µM; 35 tested, under 10 active;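 active = compounds that dim the fluorescent label, raw bead signal shifting by over 33 units between lowest and highest dose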
# Starred values were filed as active, the others as inactive; . = no result shown.
SMILES,MEKK2mut PB1 HTS,MEKK2 WT-MEK5,GRK2 aptamer HTS,MEKK3 PB1 HTS,GRK2 CP1,Aptamer quench SP,others
Cc1ccc(C(=O)Nc2cccc(C(=O)NCc3ccccc3)c2)o1,-2,93,0,87,-21,98,
CC(C)c1ccc(NC(=S)NCc2cccs2)cc1,-2,95,0,97,.,.,
CCOC(=O)C1CCCN(CC(=O)Nc2nc(-c3ccccc3)cs2)C1 (stereo not given),3,108,0,105,.,.,
COc1ccc(/C=C/C(=O)c2cccc(-n3cnnn3)c2)cc1O,-1,94,98*,102,0,100,
COc1ccc(NC(=O)NCCN2CCc3ccccc3C2)cc1,-14,101,0,87,.,.,
CCOC(=O)C1=C(C)N(C)C(=O)NC1c1cccc2ccccc12 (stereo not given),1,102,2,104,.,.,
CCc1[nH]nc(C(=O)NC2CCCc3c2cnn3-c2cc(C)cc(C)c2)c1C (stereo not given),3,100,0,98,.,.,
CCN(CC)CCNC(=O)c1cc(-c2cccnc2)nc2ccc(S(=O)(=O)N3CCC(C)CC3)cc12,6,122,35,104,.,.,
O=C(NCC(F)(F)F)c1ccc(S(=O)(=O)Nc2ccccc2N2CCCC2)cc1,.,.,89*,.,21,117,
Cc1ccc(C(=O)Nn2cnnc2)cc1[N+](=O)[O-],6,100,47*,102,0,101,
O=C(CSc1nc2ccc([N+](=O)[O-])cc2s1)NCC1CCCO1 (stereo not given),-2,110,90*,108,1,102,
O=C(CSc1nc2ccccc2[nH]1)N1CCN(S(=O)(=O)c2ccc(Cl)cc2)CC1,-3,99,45*,100,2,96,
O=[N+]([O-])c1ccccc1N(CC1CO1)S(=O)(=O)c1ccccc1 (stereo not given),-9,93,2,98,.,.,
O=C(CSc1nc2ccccc2c(=O)n1-c1ccccc1)NC(=O)CN1CCCC1=O,-1,105,70*,113,50*,103,Aptamer quench=12;GRK2 confirm 2=28;FAM quench SP=100;FAM quench PS1=96
CCc1nnc(NC(=O)CCS(=O)(=O)c2ccc(C)cc2)s1,.,.,0,.,7,99,
CC(C)(CNC(=O)C1c2ccccc2-c2ccccc21)N1CCOCC1,3,100,2,102,.,.,
CCOC(=O)c1cc(C(=O)NC(C)c2ccccc2)c(=O)[nH]c1C (stereo not given),13,108,0,106,.,.,
COC(CNC(=O)CN1CCN(Cc2ccc(F)cc2Cl)C1=O)OC,5,105,17,100,-3,96,
CC(C(=O)Nc1ccccc1Br)N1c2cccc3cccc(c23)S1(=O)=O (stereo not given),2,102,0,104,.,.,
O=C(C1COc2ccccc2O1)N1CCN(c2ccc([N+](=O)[O-])cc2)CC1 (stereo not given),.,.,98*,.,-2,98,
COc1ccc(Oc2nc(C)nc3c2oc2ccccc23)cc1,3,109,13,116,.,.,
O=C(c1ccncc1)N1CCN(S(=O)(=O)c2ccc(OC(F)(F)F)cc2)CC1,.,.,6,.,.,.,
COc1ccc(SCC(=O)Nc2ccccc2Cl)cc1,5,107,65*,105,.,.,GRK2 confirm 2=3;FAM quench SP=101
CCOc1cc(N2CCOCC2)c(OCC)cc1NC(=O)c1cc(S(=O)(=O)N2CCOCC2)ccc1C,.,.,8,.,0,97,
COc1ccc(S(=O)(=O)N2CCCC2CNC(=O)C(=O)Nc2cccc(F)c2)cc1 (stereo not given),.,.,0,.,.,.,
SMILES,MEKK2mut PB1 HTS,MEKK2 WT-MEK5,GRK2 aptamer HTS,MEKK3 PB1 HTS,GRK2 CP1,Aptamer quench SP,others
CC(=O)Nc1cccc(-n2nnc(SCC(=O)Nc3ccc(F)c(Cl)c3)n2)c1,3,102,86*,103,1,99,
CC(=O)Nc1ccc2nc3c(=O)n(C)c(=O)n(C)c3nc2c1,-1,99,42*,96,20,78,
Cc1oc(-c2ccccc2)cc1C(=O)Nc1ccc2ccccc2c1,9,119,98*,108,-3,95,
Cc1cccc(C)c1OCCCCN1CCNCC1,6,113,42*,109,-5,99,
O=C(COC(=O)CNC(=O)c1ccc([N+](=O)[O-])o1)Nc1ncc(Cl)cc1Cl,.,.,55*,.,-1,99,
COc1cccc(C(CNC(=O)C2CCN(C(=O)Nc3ccccc3)CC2)N(C)C)c1 (stereo not given),.,.,0,.,.,.,
CCc1nnc(NS(=O)(=O)c2ccc(NC(=O)COc3ccc4ccccc4c3)cc2)s1,-1,95,51*,96,3,98,
CCC(=O)N1CCc2cc(S(=O)(=O)CCC(=O)Nc3ccc(CC)cc3)ccc21,.,.,1,.,.,.,GRK2 confirm 2=12;FAM quench SP=99
Cc1cccc(N2CC(C(=O)Nc3ccccc3N3CCOCC3)CC2=O)c1C (stereo not given),.,.,32,.,1,100,
CC(=O)OCCN1CCN(C(=O)CN2C(=O)NC(c3ccccc3)(c3ccccc3)C2=O)CC1,-2,97,0,98,.,.,
Cc1ccc(Nc2c([N+](=O)[O-])cc(C(=O)N3CC(=O)Nc4ccccc43)cc2[N+](=O)[O-])c(C)c1,10,102,100*,102,2,99,
CCC(=O)NCCn1c(C)cc2ccccc21,4,107,23,99,.,.,
O=[N+]([O-])c1cc(Br)c(O)c(C=Nc2ccc(N3CCOCC3)cc2)c1,-8,91,51*,104,0,103,
Cc1nn(Cc2c(F)c(F)c(F)c(F)c2F)c(C)c1NC(=O)c1ccc(COc2ccccc2Cl)o1,.,.,2,.,2,99,
COc1cc(OC)cc(-c2c(-c3cccs3)c3cc(-c4cnc(OC)nc4)ccc3n2C)c1,.,.,68*,.,-7,105,

# Screens (PubChem)
